A short description of test [1]: P-glycoprotein substrates identified in KB-8-5-11 adenocarcinoma cell line, qHTS therapeutic library screen (AID 1346987). Also: nearly all actives have a fitted effect of over 65% in size. Also: potency is read from the fitted curve at half-maximal effect. The method in brief: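 Compounds are pinned in dose-response onto KB-8-5-11 cells (500 cells/well, colchicine-free medium) and left 72 h at 37 degree C. CellTiter-Glo luminescence then yields AC50 values.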
On the technique in general: In qHTS, concentration-response curves come from the screen itself.

Test [2] is described as follows: Natriuretic polypeptide receptor (hNpr1) antagonism - Pilot counterscreen GloSensor control cell line (AID 1347045; calls by dose curve; also: potency is read from the fitted curve at half-maximal effect). The method in brief:
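Control counterscreen: luciferase cGMP-biosensor HEK293 cells (no Npr1) received compound for 30 min at room temperature after GloSensor substrate loading. Luminescence was measured before and 20 min after soluble guanylyl cyclase activation by 50 uM nitroprusside.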

Test [3] has as its target Atrial natriuretic peptide receptor 1 (Homo sapiens) (UniProt P16066). The test can be described thus: Natriuretic polypeptide receptor (hNpr1) antagonism - Pilot screen (AID 1347049; calls by dose curve;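 as to Potency: agonist-evoked cGMP luminescence read 20 min after hNppA addition; potency is read from the fitted curve at half-maximal effect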). Put shortly: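 cGMP-sensor HEK293/hNpr1 cells, 1500/well, plated overnight at 37C. 2% GloSensor reagent, 2 h RT. Compound (23 nL pin transfer) 30 min RT, baseline luminescence pre-read. 0.1 nM hNppA, 20 min RT, post-read.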

Test [4] in a line: NS1 protein of Zika virus - qHTS assay to identify small molecule inhibitors in human HEK 293 cells (AID 1347053). Also: nearly all actives have a fitted effect of over 55% in size. Also: potency is read from the fitted curve at half-maximal effect. The method in brief: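 TR-FRET signal from two anti-ZIKV NS1 antibodies quantified NS1 in HEK 293 cells 24 h after MR766 infection at MOI = 0.5; compounds were added 1 h before virus. Uninfected cells and infected cells defined the NS1 normalization range.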
For test [5], the target named is T1, Tyrosine-protein phosphatase non-receptor type substrate 1 (Homo sapiens) + Leukocyte surface antigen CD47 (Homo sapiens) (UniProt P78324+Q08722). As to the kind of experiment: CD47-SIRPalpha protein protein interaction - LANCE assay qHTS validation (AID 1347057; active = well fitted curve in the direction sought with a large enough effect in the signal ratio, with a control signal flat, not every such curve was filed as active; the % refers to the signal ratio; also: series mostly up to about 38 µM). Put shortly:
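Inhibition of soluble CD47/SIRPalpha ectodomain association by titrated compounds, measured as 665/615 nm time-resolved FRET ratio after sequential 30 min room-temperature incubations.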
In general terms: TR-FRET usually uses a lanthanide donor and a delayed reading to cut background.

The target of test [6] is T1, Tyrosine-protein phosphatase non-receptor type substrate 1 (Homo sapiens) + Leukocyte surface antigen CD47 (Homo sapiens). The test can be described thus: CD47-SIRPalpha protein protein interaction - HTRF assay qHTS validation (AID 1347058; active = well fitted curve in the direction sought with a large enough effect in the signal ratio, not every such curve was filed as active; the % refers to the signal ratio; also: series mostly up to about 38 µM). The method in brief:
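Soluble extracellular domains (6His-CD47, Avi-tag-biotinylated SIRPalpha) in PBS pH 7.4 with 0.05% IGEPAL CA-630. Compounds were preincubated 30 min at RT with CD47 and anti-His-Eu, then SIRPalpha and SAV-XL665 were added. TR-FRET 665/615 ratio.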

For test [7] the target is unchanged. The test can be described thus: CD47-SIRPalpha protein protein interaction - Alpha assay qHTS validation (AID 1347059).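 Also: bead proximity luminescence from CD47 binding SIRPalpha after compound preincubation with SIRPalpha.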 Also: potency is read from the fitted curve at half-maximal effect. The method in brief:
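SIRPalpha-biotin 25 nM + cpd, 30 min RT, dark; add CD47-His 12.5 nM, 30 min; add Ni-NTA/SAV beads 10 ug/mL, 30 min; AlphaScreen. Buffer PBS pH 7.4 + 0.05% IGEPAL CA-630. Non-biotinylated SIRPalpha as control inhibitor.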

Test [8] has as its target Parathyroid hormone/parathyroid hormone-related peptide receptor (Homo sapiens) (UniProt Q03431). As to the kind of experiment: qHTS for PTHR1 Agonists: Optimization Screen against the NCGC LOPAC library (AID 1347079).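 Also: GloSensor cAMP luminescence in HEK-293 GP2 cells expressing human PTHR1 with IBMX.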 Put shortly: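 HEK-293 GP2 cells, PTHR1 + GloSensor cAMP; 3000 cells/well, o/n. Luciferin + IBMX 0.5mM each (stock), 1 hr 37C. Cpd titration, 1 hr 37C. Lum after 15 min RT. Ctrl M-PTH(1-15) top 10uM.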

Test [9] can be described thus: qHTS of pediatric cancer cell lines to identify multiple opportunities for drug repurposing: Primary screen for TC32 cells (AID 1347089). Also: nearly all actives have a fitted effect of over 60% in size. Also: potency is read from the fitted curve at half-maximal effect. The method in brief: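 Measured quantity: luminescence from CellTiter-Glo, reflecting metabolically active TC32 cells following 48 h of compound. Curves came straight from multi-point titrations, with 8 or 11 points in primary and 11 in confirmatory screening.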

Test [10] in a line: qHTS of pediatric cancer cell lines to identify multiple opportunities for drug repurposing: Primary screen for DAOY cells (AID 1347090). Also: nearly all actives have a fitted effect of over 55% in size. Also: potency is read from the fitted curve at half-maximal effect. Put shortly: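 Viability measured as metabolically active cells via CellTiter-Glo luminescence following 48 hours of compound exposure, 11-point dilutions in confirmatory testing. 500-1,000 cells/well plated 5 hours before dosing; controls were DMSO and 2.3 µM bortezomib.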

Where “and” joins values, the source holds several entries; their conditions need not be identical. Identical values can stand only once. Inconclusive results are not listed. More than one record can exist for a structure, and the calls need not agree. Calls of active or inactive are those of the source. Unless noted, calls follow the shape of the dose curve; as a rule, active = well fitted curve in the direction sought with a large enough effect; inconclusive = small, poorly fitted or top-dose-only effect, or another doubt; inactive = no such curve, though single readings can be large; an effect the other way counts as inactive or inconclusive.

T1 sequence (P78324 whole entry, looked up, the tested form may be a part): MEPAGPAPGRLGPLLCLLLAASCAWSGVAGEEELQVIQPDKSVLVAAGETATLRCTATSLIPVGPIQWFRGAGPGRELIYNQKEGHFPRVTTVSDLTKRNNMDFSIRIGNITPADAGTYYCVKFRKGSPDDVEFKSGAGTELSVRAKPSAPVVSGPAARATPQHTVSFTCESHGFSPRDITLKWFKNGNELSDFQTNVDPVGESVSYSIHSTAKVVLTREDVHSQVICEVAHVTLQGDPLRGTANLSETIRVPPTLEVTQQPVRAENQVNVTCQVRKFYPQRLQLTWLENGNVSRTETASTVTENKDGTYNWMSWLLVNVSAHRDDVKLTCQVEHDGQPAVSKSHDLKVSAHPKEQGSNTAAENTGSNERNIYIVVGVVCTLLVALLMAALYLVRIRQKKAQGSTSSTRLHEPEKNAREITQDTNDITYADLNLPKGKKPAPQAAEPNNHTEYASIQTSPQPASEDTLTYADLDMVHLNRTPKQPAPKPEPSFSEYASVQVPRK
T1 sequence (Q08722 whole entry, looked up, the tested form may be a part): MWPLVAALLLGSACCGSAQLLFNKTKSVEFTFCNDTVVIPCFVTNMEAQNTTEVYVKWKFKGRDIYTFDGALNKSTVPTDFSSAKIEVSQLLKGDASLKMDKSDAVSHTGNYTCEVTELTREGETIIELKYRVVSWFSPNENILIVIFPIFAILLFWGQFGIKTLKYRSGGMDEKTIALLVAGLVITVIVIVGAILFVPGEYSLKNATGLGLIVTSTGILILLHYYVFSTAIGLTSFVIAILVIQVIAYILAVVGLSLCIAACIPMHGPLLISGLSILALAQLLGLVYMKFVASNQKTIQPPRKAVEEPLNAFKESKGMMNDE
Atrial natriuretic peptide receptor 1 (Homo sapiens), sequence (P16066 whole entry, looked up): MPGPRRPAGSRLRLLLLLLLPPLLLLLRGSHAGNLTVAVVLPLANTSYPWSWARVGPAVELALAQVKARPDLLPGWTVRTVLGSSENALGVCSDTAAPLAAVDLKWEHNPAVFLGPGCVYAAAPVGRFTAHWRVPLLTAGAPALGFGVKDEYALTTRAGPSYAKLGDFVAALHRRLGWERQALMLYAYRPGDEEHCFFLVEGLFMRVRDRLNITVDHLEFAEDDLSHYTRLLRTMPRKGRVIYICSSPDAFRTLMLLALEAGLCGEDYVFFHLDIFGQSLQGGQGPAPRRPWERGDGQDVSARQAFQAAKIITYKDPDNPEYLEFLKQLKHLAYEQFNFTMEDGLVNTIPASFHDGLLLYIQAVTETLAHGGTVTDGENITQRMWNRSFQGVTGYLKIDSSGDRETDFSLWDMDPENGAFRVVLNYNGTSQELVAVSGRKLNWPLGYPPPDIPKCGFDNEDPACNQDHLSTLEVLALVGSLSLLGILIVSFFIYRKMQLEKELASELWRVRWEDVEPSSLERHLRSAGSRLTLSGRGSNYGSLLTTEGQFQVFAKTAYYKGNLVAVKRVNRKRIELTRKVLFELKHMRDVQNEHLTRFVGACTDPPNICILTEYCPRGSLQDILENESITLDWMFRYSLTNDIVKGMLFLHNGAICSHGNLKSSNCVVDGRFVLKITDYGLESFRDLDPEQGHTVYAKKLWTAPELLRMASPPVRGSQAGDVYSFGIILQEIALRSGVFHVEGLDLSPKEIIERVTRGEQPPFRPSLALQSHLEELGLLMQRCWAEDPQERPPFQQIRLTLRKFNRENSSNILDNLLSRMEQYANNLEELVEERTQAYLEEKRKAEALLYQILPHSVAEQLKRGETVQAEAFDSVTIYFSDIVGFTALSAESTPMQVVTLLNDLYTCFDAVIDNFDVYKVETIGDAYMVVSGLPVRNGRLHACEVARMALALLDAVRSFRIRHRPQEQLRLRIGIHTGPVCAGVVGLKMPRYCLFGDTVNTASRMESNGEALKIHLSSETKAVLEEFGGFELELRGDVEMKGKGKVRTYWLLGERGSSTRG
Parathyroid hormone/parathyroid hormone-related peptide receptor (Homo sapiens), sequence (Q03431 whole entry, looked up): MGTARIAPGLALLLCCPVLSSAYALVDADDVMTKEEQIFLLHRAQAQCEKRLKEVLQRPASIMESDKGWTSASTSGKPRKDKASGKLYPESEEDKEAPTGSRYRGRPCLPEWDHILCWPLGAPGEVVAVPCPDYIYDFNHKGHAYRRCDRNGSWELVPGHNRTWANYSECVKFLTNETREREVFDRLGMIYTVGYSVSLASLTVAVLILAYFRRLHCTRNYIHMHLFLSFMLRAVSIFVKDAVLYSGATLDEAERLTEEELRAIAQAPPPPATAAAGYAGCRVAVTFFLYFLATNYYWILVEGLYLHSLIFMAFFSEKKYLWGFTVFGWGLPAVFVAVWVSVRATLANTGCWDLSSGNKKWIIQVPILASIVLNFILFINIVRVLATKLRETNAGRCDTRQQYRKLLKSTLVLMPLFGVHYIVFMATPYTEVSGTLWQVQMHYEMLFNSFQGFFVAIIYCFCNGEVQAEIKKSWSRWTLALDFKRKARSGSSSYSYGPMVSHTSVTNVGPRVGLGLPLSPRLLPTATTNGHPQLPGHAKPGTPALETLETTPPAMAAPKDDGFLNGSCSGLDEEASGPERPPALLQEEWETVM

Regarding `CCN(CC)C(=S)SSC(=S)N(CC)CC`, the Potency in [1] is 41.8 nM (active) and inactive; in test [2], 3.29 µM (active); in [3] it was 2.39 µM (active); in test [4], 8.33 µM (active); in test [9], 989 nM (active) and 4.19 µM (active); in [10] it was 11.8 nM (active) and 49.5 nM (active) and 133 nM (active). Besides, the outcome in [5], in test [6] and in test [8] was inactive. Also, the Potency entry in test [7] was “inactive”.

Turning to `Nc1ccn([C@@H]2O[C@H](CO)[C@@H](O)C2O)c(=O)n1` (some centres not stated), the Potency entry in test [1], in [2], in [3], in [4], in test [9] and in [10] was “inactive” throughout. The result in test [8] was inactive.

Consider `c1cnc2cc3c(cc2n1)C1CNCC3C1`, for which the Potency result in test [1], in test [4], in test [7], in test [9] and in test [10] was “inactive” throughout. Besides, the result in test [5] and in test [6] was inactive.

In the case of `CCOC(=O)C(C)Oc1cccc2c(=O)n(CC(=O)Nc3ccc4c(c3)OCCO4)ccc12` (configuration not stated), the Potency entry in test [1], in test [2], in [3], in [4], in test [7] and in test [9] was “inactive” each time. The result in [5], in test [6] and in test [8] was inactive.

On to `CC1(C)C(=O)N(CCN2CCC(C(=O)c3ccc(F)cc3)CC2)c2ccccc21`, for which the Potency result in test [1], in test [2], in [3], in test [4], in test [7] and in [9] was “inactive” throughout. Besides, the result in [5] and in [8] was inactive.

On to `C[C@@H](N)C1CCC(C(=O)Nc2ccncc2)CC1` (some centres not stated), for which the Potency result in test [1], in test [4], in test [7], in test [9] and in [10] was “inactive” throughout. Further, the result in [5], in test [6] and in test [8] was inactive.

With `Oc1ccc2ccccc2c1SSc1c(O)ccc2ccccc12`, the Potency result in test [1], in test [4], in test [7] and in test [9] was “inactive” in each case. In test [3], the outcome was “inactive; inac”. Further, the result in test [5], in test [6] and in test [8] was inactive.

As for `CCOC(=O)C1=C(O)C(=O)N(Cc2ccccc2)C1`, the Potency result in test [1], in [4], in test [7], in test [9] and in test [10] was “inactive” in each case. The outcome in test [5] and in [6] was inactive.

Consider `NCCCCNCCCN`, for which the Potency entry in test [1], in [2], in test [3], in [4], in test [7] and in [9] was “inactive” throughout. Further, in test [10], the Potency result is “inactive”. For the same molecule, the result in test [5], in test [6] and in test [8] was inactive.

As to `C[C@H](Cc1ccc(O)c(O)c1)[C@@H](C)Cc1ccc(O)c(O)c1`, the Potency result in test [1], in test [3], in [4] and in [7] was “inactive” throughout. The outcome in test [5], in test [6] and in [8] was inactive.

As for `CN(C)c1ccc2nc3ccc(=[N+](C)C)cc-3sc2c1`, the Potency is 3.32 µM (active) and 6.51 µM (active) in test [1]; 16.5 µM (active) and 21 µM (active) in test [9]. Moreover, the Potency entry in [4] is “inactive”.

With `O=c1ccc2ccc(O)c(O)c2o1`, the Potency entry in [1], in test [2], in [3], in test [4], in test [7] and in [9] was “inactive” each time. Also, the outcome in test [5] and in [8] was inactive. Further, the Potency in test [10] is 7.43 µM (active).

`COc1ccccc1N1CCN(CCN(C(=O)C2CCCCC2)c2ccccn2)CC1`: the Potency entry in test [1], in test [2], in test [3], in test [4], in test [7] and in test [9] was “inactive” each time. The outcome in test [5], in [6] and in test [8] was inactive.

Regarding `O=Nc1c(-c2c(O)[nH]c3cc(Br)ccc23)[nH]c2ccccc12`, the Potency in test [1] was 9.35 µM (active); in [7] it was 1.31 µM (active); in test [10], 11.8 µM (active). The outcome in test [5] and in test [8] was inactive. Also, the Potency result in test [9] was “inactive”.

With `C[C@@H](c1ncncc1F)[C@](O)(Cn1cncn1)c1ccc(F)cc1F`, the Potency result in test [4], in test [7] and in [9] was “inactive” each time. In addition, the outcome in test [5] and in [6] was inactive.

On to `O=C(CS(=O)Cc1ccco1)NCC=CCOc1cc(CN2CCCCC2)ccn1` (configuration not stated), for which the Potency entry in test [1], in test [4], in [9] and in [10] was “inactive” each time.

Regarding `O=C1c2c(O)cc(O)cc2OC(c2ccc(O)c(O)c2)C1O` (configuration not stated), the Potency entry in test [2], in [3], in [4], in test [7], in [9] and in test [10] was “inactive” in each case. Moreover, the result in test [5], in [6] and in test [8] was inactive.

Take `Cc1cc(=O)c2c(O)c3c(O)cc(=O)c4c3c3c(cc(O)c1c23)C(C)(C)C=4O`: the Potency in test [1] was 1.46 µM (active) and 4.69 µM (active); in [10], 1.16 µM (active) and 18.7 µM (active). Also, the Potency result in test [4] and in test [9] was “inactive” each time.

In the case of `CC(=O)N1CCN(c2ccc(OC[C@H]3CO[C@](Cn4ccnc4)(c4ccc(Cl)cc4Cl)O3)cc2)CC1`, the Potency in test [2] was 18.5 µM (active). For the same molecule, the Potency result in test [3], in test [4] and in test [9] was “inactive” in each case. Further, the result in test [5], in [6] and in test [8] was inactive.

For `O=P(O)(O)C(O)(Cn1ccnc1)P(=O)(O)O`, the Potency entry in test [1], in test [9] and in test [10] was “inactive” in each case.

Take `Cc1cc(=O)oc2cc(O)ccc12`: the Potency result in test [4] and in test [9] was “inactive” throughout.

Consider `CC(=O)O[C@H]1C(=O)[C@@]2(C)C([C@H](OC(=O)c3ccccc3)[C@]3(O)C[C@H](OC(=O)[C@H](O)[C@@H](NC(=O)c4ccccc4)c4ccccc4)C(C)=C1C3(C)C)[C@]1(OC(C)=O)CO[C@@H]1C[C@@H]2O` (some centres not stated), for which, in [2], the Potency entry was “inactive”. The Potency in [4] was 0.0066 µM (active); in test [9], 1.7 nM (active). The molecule was called inactive in test [8].

Consider `c1ccc2[nH]c(-c3cscn3)nc2c1`, for which the Potency entry in test [1], in test [4], in test [9] and in test [10] was “inactive” throughout.

`CN(C)CCCC1(c2ccc(F)cc2)OCc2cc(C#N)ccc21` (configuration not stated): the Potency result in test [2], in [3], in [4], in [7] and in [9] was “inactive” in each case. Besides, the result in [5], in test [6] and in test [8] was inactive.

As to `O=C(O)CCNC(=O)c1ccc(N=Nc2ccc(O)c(C(=O)O)c2)cc1`, the Potency result in test [1], in test [4], in test [9] and in [10] was “inactive” throughout.

For the molecule `CN1CCC(=C2c3ccccc3CCc3sccc32)CC1`, the Potency entry in test [4] and in [9] was “inactive” each time.

Take `NC(=O)Cc1cccc(C(=O)c2ccccc2)c1N`: the Potency result in test [1], in [4], in [9] and in [10] was “inactive” in each case.

Regarding `COc1cc2c(cc1OC)C1CC(=O)C(CC(C)C)CN1CC2` (configuration not stated), the Potency entry in test [2], in test [3], in test [4], in test [7], in test [9] and in [10] was “inactive” throughout. Besides, the result in test [5], in test [6] and in test [8] was inactive.
